Data: PubChem BioAssay (NCATS)
Records with an inconclusive call do not appear. The source made the active and inactive calls. Calls follow the shape of the dose curve; as a rule, active = well fitted cell-killing curve with a large enough effect; inconclusive = small, poorly fitted or top-dose-only effect, or effect the other way; inactive = no such curve, though single readings can be large or run the other way.

assay: Quantitative highthroughput screen to assess conditional lethalithy of SEM cells grown in RPMI1640 with dialyzed fetal bovine serum (RPMI+ds) (AID 1963884); details: SEM B-ALL cells, RPMI+dialyzed FBS, CellTiter-Glo viability, 48 h; series mostly up to 45.8 µM; viability: at the top concentration; also: nearly all actives have a fitted effect of over 35% in size
Excerpt: Assay Provider: Jason Cantor Ph.D.
Department of Biochemistry
University of Wisconsin-Madison, Madison, WI, USA
Chemical screening studies have identified drug sensitivities across hundreds of cancer cell lines but most putative therapeutics fail to translate. Discovery and development of drug candidates in models that more accurately reflect nutrient levels in human blood is a major challenge. Here we performed high-throughput screens in conventional versus Human Plasma-Like Medium (HPLM) to identify compounds that were "missed" when screening using the artificial culture condition. Sets of conditional anticancer compounds spanned phases of clinical development and included non-oncology drugs were assessed. […] We also traced conditional phenotypes for several chemotherapeutics to availability of HPLM-specific metabolites and confirmed others for compounds whose reported targets are encoded by nonessential genes. Our findings establish generalizable strategies for exploiting conditional lethality in HPLM to reveal therapeutic candidates and mechanisms of action in cancer cells.
Described herein are the results of each viability screens against three cell lines: NOMO1 (an acute myeloid leukemia cell line); P12-Ichikawa (a T-cell acute lymphoblastic leukemia); and SEM (a B-cell ALL). Each assay was screened using 3 different cell culture media: homemade human plasma-Like medium with 10% dialyzed fetal bovine serum (HPLM+ds); RPMI1640 with 10% untreated FBS and 5mM glucose (RPMI+s); and RPMI1640 with 10% dialyzed fetal bovine serum and 5 mM glucose (RPMI+ds).
PROTOCOL TABLE (as described by Inglese J, Shamu CE and Guy RK. 2007)
SEQUENCE No. (e.g., 1, 2, 3, etc.); […] (e.g., Cells, Incubation, Reagent, etc.); VALUE and DESCRIPTION.
1; Cells; 5 uL; white, solid bottom 1536-well Greiner assay plate.
2; Compounds; 23 nL; Kalypsis pin tool (Wako USA) equipped with a 1536-well pin head to transfer to the assay plates.
3; Incubation; 48 hours; 37C incubation.
4; Reagent; 3 uL; CellTiter Glo (Promega).
5; Incubation; 5 min, room temperature
6; Detection; Luminescence, Viewlux PerkinElmer.
NOTES (numbers refer to Sequence numbers above)
1. Briefly, 5 ul of cell reagent was dispensed using a Multidrop Combi Dispenser. The NOMO1 and SEM cells were plated at 500 cells/well and the P12-Ichikawa line at 1000 cells/well.
2. After seeding the cells, 23 nL of MIPE 4.1 library compounds (in DMSO) were added to each plate using a Kalypsys 1536 Pintool dispenser. Bortezomib at final concentration of […] and DMSO were added to each plate as positive and negative controls respectively. For each screen, MIPE 4.1 compounds were added over an eleven-point concentration range […] in 3-fold dilutions.
3. Each plate was covered with a stainless steel gasketed lid to prevent evaporation and incubated for 48 hour at 37C, 95% relative humidity, and 5% CO2.
4-5. Three microliter CellTilter-GloTM luminescent substrate mix (Promega) reagent was added to the assay plate and incubated at room temperature for 5 min.
6. The luminescence signal was measured using a ViewLux (PerkinElmer) multiplate reader with a 2 second exposure time per plate. Data for each compound were normalized as percent viability such that measurements for DMSO and the empty well controls in each plate were defined as 100% and 0%, respectively.
Potency is read from the fitted curve at half-maximal effect.

Structure (SMILES) | viability | Potency
CCOC1OC(=O)C[C@H]1NC(=O)[C@@H]1CCCN1C(=O)[C@@H](NC(=O)c1ccc(N)c(Cl)c1)C(C)(C)C (stereo not given in full) | 90.2% (inactive) | 
Cc1ncc([N+](=O)[O-])n1CCO | 103% (inactive) | 
O=C(O)CCNc1cc(N2CCc3ccccc3CC2)nc(-c2ccccn2)n1 | 92.2% (inactive) | 
FC(F)(F)c1ccc(CNc2ccc(Cc3c[nH]c4ncc(Cl)cc34)cn2)cn1 |  | 1.48 µM (active)
CCc1c(O)cc(O)c(C(=O)c2ccc(OCCN3CCOCC3)c(OC)c2)c1CC(=O)N(CCOC)CCOC |  | 2.64 µM (active)
O=C(O)C1=CO[C@@H](O[C@@H]2O[C@H](CO)[C@H](O)[C@H](O)[C@H]2O)[C@@H]2C(CO)=CC[C@H]12 | 109% (inactive) | 
NC(=O)c1ccc2[nH]ccc2c1 |  | 18.7 µM (active)
O=C(NOC[C@H](O)CO)c1ccc(F)c(F)c1Nc1ccc(I)cc1F |  | 11.8 µM (active)
COc1cccc2c1C(=O)c1c(O)c3c(c(O)c1C2=O)C[C@@](O)(C(=O)CO)C[C@@H]3O[C@H]1C[C@H](N)[C@H](OC2CCCCO2)[C@H](C)O1 (stereo not given in full) | 103% (inactive) | 
CC(=NNC(=S)N1CCC1)c1ccccn1 |  | 0.0021 µM (active)
O=NN(CCCl)C(=O)NCCCl | 79.1% (inactive) | 
COc1ccc(CCN2CCN(CCCc3ccccc3)CC2)cc1OC | 85.7% (inactive) | 
COc1ccc(-c2cc3c(C)nc(N)nc3n(C3CCC(OCCO)CC3)c2=O)cn1 (stereo not given) |  | 1.87 µM (active)
CO[C@H]1C=CO[C@@]2(C)Oc3c(C)c(O)c4c(O)c(c5c(c4c3C2=O)NC2(CCN(CC(C)C)CC2)N=5)=NC(=O)C(C)=CC=C[C@H](C)[C@H](O)[C@@H](C)[C@@H](O)[C@@H](C)[C@H](OC(C)=O)[C@H]1C | 80.9% (inactive) | 
O=C1N(c2ccccc2)c2ccccc2C1(Cc1ccncc1)Cc1ccncc1 | 98.6% (inactive) | 
Cn1cc(-c2[nH]c3cc(NC(=O)[C@H](N)C4CCCCC4)cc4c3c2C=NNC4=O)cn1 |  | 1.18 µM (active)
COc1cc(OC)c(NC(=O)Nc2cc(C)on2)cc1Cl | 72.6% (inactive) | 
O=C(N[C@H](CO)[C@H](O)c1ccc([N+](=O)[O-])cc1)C(Cl)Cl | 76.9% (inactive) | 
C[C@@H](O)[C@H]1C(=O)N2C(C(=O)OCOC(=O)C(C)(C)C)=C(SC3CN(C4=NCCS4)C3)[C@H](C)[C@H]12 | 72.8% (inactive) | 
C1=CCOCc2cc(ccc2OCCN2CCCC2)Nc2nccc(n2)-c2cccc(c2)OCC1 |  | 4.18 µM (active)

Structure (SMILES) | viability | Potency
Cc1nccn1CC1CCc2c(c3ccccc3n2C)C1=O (stereo not given) | 76.7% (inactive) | 
O=C(Nc1nnc(-c2ccco2)o1)c1cc(-c2ccccc2)nc2ccccc12 |  | 20.9 µM (active)
COc1cc2c(cc1OC)[C@@H]1C(=O)c3ccc4c(c3O[C@@H]1CO2)C=CC(C)(C)O4 |  | 16.6 µM (active)
CS(=O)(=O)N(Cc1ccco1)CC(O)Cn1c2ccccc2c2ccccc21 (stereo not given) |  | 5.9 µM (active)
Cc1ccc2c(c1)C(=O)[C@]1(O)CCN(c3ccccc3)C1=N2 | 113% (inactive) | 
CN1CCN(CCCN2c3ccccc3Sc3ccc(C(F)(F)F)cc32)CC1 | 90.3% (inactive) | 
CC(=O)OCC(=O)[C@@]1(O)CC[C@H]2[C@@H]3CCC4=CC(=O)CC[C@]4(C)[C@@H]3C(=O)C[C@@]21C | 95.9% (inactive) | 
CC[C@@H]1C(=O)N(C)c2cnc(Nc3ccc(C(=O)NC4CCN(C)CC4)cc3OC)nc2N1C1CCCC1 |  | 0.0469 µM (active)
COC(=O)[C@H](c1ccccc1Cl)N1CCc2sccc2C1 | 91.4% (inactive) | 
Cc1c(C(=O)Nc2ccc(N3C[C@@H](C)O[C@@H](C)C3)nc2)cccc1-c1ccc(OC(F)(F)F)cc1 |  | 2.35 µM (active)
CS(=O)(=O)Oc1ccc2c(NC(N)=O)c(C(=O)c3ccc(Cl)cc3Cl)oc2c1 | 106% (inactive) | 
COC[C@H](NC(=O)c1cnc(C)s1)C(=O)N[C@@H](COC)C(=O)N[C@@H](Cc1ccccc1)C(=O)[C@@]1(C)CO1 |  | 0.0833 µM (active)
O=C(Cc1ccc(-c2ccc(OCCN3CCOCC3)cc2)cn1)NCc1ccccc1 |  | 0.0296 µM (active)
Cc1ccc(C(=O)N(CCCN)[C@@H](c2nc3cc(Cl)ccc3c(=O)n2Cc2ccccc2)C(C)C)cc1 |  | 0.0013 µM (active)
COc1ccc2c(OCc3nnc4ccc(-c5ccccc5)nn34)ccnc2c1 |  | 18.7 µM (active)
CC(=O)OC1C(C)OC(Oc2c(-c3ccc(O)cc3)oc3cc(O)cc(O)c3c2=O)C(O)C1OC(C)=O (stereo not given) | 90.6% (inactive) | 
NC(N)=NC(=O)c1nc(Cl)c(N)nc1N | 105% (inactive) | 
Nc1ccn([C@@H]2C(F)=C(CO)[C@@H](O)[C@H]2O)c(=O)n1 |  | 1.48 µM (active)
CC(C)c1nn(-c2c(Cl)cccc2Cl)c2nc(Cc3ccc(OCCO)cc3)[nH]c(=O)c12 |  | 0.148 µM (active)
COc1ccc(-c2nc(N3CCOCC3)c3sc(CN(C)c4ncc(C(=O)NO)cn4)cc3n2)cn1 |  | 0.0132 µM (active)
